This is part of a sample that, as a whole, favours compounds with a hit. Of some 83,000 tested, about 20% had one in any assay.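 For each line, cells grew in 96-well plates with the test compound present at a single concentration for 48 hours.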 A number with no mark means an inactive call. Calls of active or inactive are those of the source.

Drawing on PubChem BioAssay (NCI), this text covers growth for 40 compounds.

This assay has as its system COLO 205 colon. The assay can be described thus: NCI-60 one-dose screen, 48 h (100 = growth as untreated, 0 = no growth, -100 = all killed). To be noted: 10 µM unless noted. Here is the method:
Cells are grown in 96 well plates and exposed to the test compound for 48 hours. Compounds are tested at a single concentration, which is 10^-5 M for most compounds. The reported endpoint is percent growth (GI% or GIPRCNT), where numbers from 0 - 100% represent growth inhibition, and numbers from -100% - 0 represent cell death. For example, a value of 40 represents 60% growth inhibition. A value of 0 means no net growth occurred over the course of the experiment. A value of -40 indicates 40% of cells at the beginning of the experiment died by the end of the experiment. A value of -100 means all cells are dead at the end of the experiment.
NCI-60 Human Tumor Cell Lines Screen was performed using the standard one-dose NCI protocol, which is described in more detail at https://dtp.cancer.gov/discovery_development/nci-60/default.htm.
Compounds with GIPRCNT values below 10 were considered active. Activity score was based on GIPRCNT using the following formula: […]
Score is 0 for GIPRCNT values of 100 or above, 50 for GIPRCNT values of 0, and 100 for GIPRCNT values of -100.
For the compound `CCOc1ccc(Nc2nc3c(s2)C(=O)c2ccccc2C3=O)cc1`, the growth was 100%. Turning to `CC(=O)OC1CC2CCC1(C)C2(C)C` (stereo not given), the growth is 108%. Consider `CCNc1nnnn1CC`, for which the growth is 109%. The result for `O=[N+]([O-])C=C(c1ccccc1)c1ccccc1` reads 114%; that for `COC(=O)c1cc([N+](=O)[O-])cc([N+](=O)[O-])c1Cl`, -64.1% (active); that for `O=C(O)c1cc2c(s1)C(=O)c1sccc1C2=O`, 104%. For `Cc1oc2c(C)c3oc(=O)cc(C)c3cc2c1CCl`, the growth was 83.8%. As to `CC1=CC(=O)C=CC1(C)C(Cl)(Cl)Cl` (stereo not given), the growth is 89.7%. As for `OC(c1cc(-c2ccc(Cl)cc2)nc2c(Cl)cccc12)C1CCCCN1` (stereo not given), the growth is -91.1% (active).

As to `Cc1cc(Br)c2nsnc2c1[N+](=O)[O-]`, the growth is 0.766% (active). Take `Cn1c(-c2ccccc2)c(/C=C/C2=[N+](C)c3ccccc3C2(C)C)c2ccccc21`: the growth is -83.9% (active). Consider `CCCCC(C=O)(C=C=C(C)C)CC` (stereo not given), for which the growth was 110%. For the compound `O=C(C[P+](c1ccccc1)(c1ccccc1)c1ccccc1)c1ccccc1`, the growth is 89.6%.

`Cc1nnc(N/N=C/c2ccc([N+](=O)[O-])o2)[nH]c1=O`: the growth was -56.5% (active). For the compound `CCN1CCCC(Nc2cc(C)nc(/N=C(/N)Nc3ccc(Cl)c(Cl)c3)n2)C1` (stereo not given), the growth was -77.6% (active). Consider `NC(=Nc1nc(-c2ccccn2)cc2ccccc12)c1ccccn1`, for which the growth is 6.29% (active). In the case of `O=C1/C(=C/c2ccccc2)CCC/C1=C\c1ccccc1`, the growth is 127%.

In the case of `O=C(c1ccc(O)c(Br)c1)c1ccc(O)c(Br)c1`, the growth is 112%. With `CCCc1cc(=O)oc2c3c(c4c(c12)OC(C)(C)CC4)OC(C)[C@H](C)[C@@H]3O` (stereo not given in full), the growth is 96.1%. The result for `O=C(c1ccccc1)C(Br)[N+](=O)[O-]` (stereo not given) reads 86.8%; that for `COc1cc([C@@H]2c3cc4c(cc3[C@H](OC3OC5COC(c6ccccc6)OC5C(O)C3O)[C@H]3COC(=O)[C@H]23)OCO4)cc(OC)c1OC` (stereo not given in full), -77.6% (active). As for `Cc1cc(N/N=C/c2ccccn2)nc2ccccc12`, the growth is 20.5%. For the compound `CN(C)CCN(C)CC(C)(C)C(=O)/C=C/c1ccc(Cl)c(Cl)c1`, the growth was -90.3% [100 µM] (active). Turning to `CN=C(N)N/N=C(\c1ccccc1)c1ccc(Br)cc1`, the growth is -55.6% (active). As to `CCN(CC)CCNc1ccc([N+](=O)[O-])c2sc3ccccc3c(=O)c12`, the growth was 1.96% (active).

For `CC(C)c1ccc(Nc2n[nH]c(=S)s2)cc1`, the growth is 116%. `CCCCCCCCCCCC[N+]1(CCCCCCCCCCCC)CCCC(C)C1` (stereo not given): the growth is -98.8% (active). As for `O=C(Nc1ccc(Cl)c(Cl)c1)Nc1ccccc1O`, the growth was 85.3%. The result for `Nc1ccc(Oc2ccccc2)c(Cl)c1` reads 96.2%; that for `CCCCCCCCc1cc(Cl)c(O)c(Cl)c1`, 108%. The result for `CCCOC(=O)c1nc(N(CC2CCCCC2)C(=O)NC)sc1/N=C/c1ccccc1` reads 18.6%; that for `CCN(CC)c1ccc(/C=C\C(=O)c2ccc(NC(C)=O)cc2)cc1`, 49.4%; that for `CCC[CH2][Sn]1([CH2]CCC)[O]C2C(CO)OC(n3ccc(N)nc3=O)C2[O]1` (stereo not given), -79.4% (active). Consider `CCOC(=O)c1cc(CC)sc1NC(=O)CC(C)=O`, for which the growth is 90.2%.

Take `COc1ccc(C(OCC2OC(n3ccc(NC(=O)c4ccccc4)nc3=O)C(O)C2O)(c2ccccc2)c2ccccc2)cc1` (stereo not given): the growth is 39.5%. Take `COc1ccc(NC(=O)/C(=C/N2C(=O)/C(=C/c3ccc(OC)c(OC)c3)NC2=S)C(C)=O)cc1`: the growth is 107%. Consider `CCN1/C(=C/C(C)=C/c2sc3ccc4ccccc4c3[n+]2CC)Sc2ccc3ccccc3c21`, for which the growth is -83.6% (active).

On to `NC(=S)N/N=C\c1nccc2c(N)cccc12`, for which the growth is 16.2%.

In the case of `N#Cc1c2ccccc2nc2ccccc12`, the growth was 107%. Take `CC1(C)CCCC2=C1C(=O)N(SC(Cl)(Cl)Cl)C2=O`: the growth was 69.8%.
